The list is not random: actives were taken first. Their share in the collection is about 4%.
697 NFkB inh: lowers PMA/ionomycin-induced NF-kB signal in 697 B cells. 697 B-cell NF-kB luciferase reporter, 16 h. inhibition, % at 4 µM. hit rate 0.33% among 330,000. AID 435022; in the data active = inhibition above about 35%
Gli-Sufu block: Gli-Sufu pathway antagonism; Sufu-KO-LIGHT fibroblasts, Gli luciferase reporter luminescence; inhibition, % at 5 µM; hit rate 0.74% among 340,000;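 active = inhibition above about 55%, limit read from the data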;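 note: 0% = DMSO-treated cells and 100% = wells with medium but no cells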
Mdm2-MdmX inh: disrupts the human Mdm2-MdmX interaction; O15151+Q00987; SaOS-2 split-luciferase Mdm2/MdmX complementation, luminescence; inhibition, % at 8 µM; hit rate 3% among 330,000; AID 485346;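 active = inhibition of at least 50% at 8 µM in the primary screen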
Target sequence (O15151 whole entry, looked up): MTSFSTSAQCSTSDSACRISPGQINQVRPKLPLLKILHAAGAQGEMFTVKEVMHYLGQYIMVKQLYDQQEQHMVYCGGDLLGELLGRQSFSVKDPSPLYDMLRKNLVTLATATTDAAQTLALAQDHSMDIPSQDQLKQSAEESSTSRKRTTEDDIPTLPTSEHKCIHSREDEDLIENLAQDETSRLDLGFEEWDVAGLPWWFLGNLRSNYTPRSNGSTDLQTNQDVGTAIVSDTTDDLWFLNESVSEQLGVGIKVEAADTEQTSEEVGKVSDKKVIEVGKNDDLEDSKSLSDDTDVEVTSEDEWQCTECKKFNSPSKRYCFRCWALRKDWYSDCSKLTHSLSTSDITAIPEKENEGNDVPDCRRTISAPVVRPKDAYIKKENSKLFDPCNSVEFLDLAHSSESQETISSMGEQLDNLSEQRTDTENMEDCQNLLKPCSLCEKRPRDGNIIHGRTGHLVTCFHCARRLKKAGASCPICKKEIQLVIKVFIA
Target sequence (Q00987 whole entry, looked up): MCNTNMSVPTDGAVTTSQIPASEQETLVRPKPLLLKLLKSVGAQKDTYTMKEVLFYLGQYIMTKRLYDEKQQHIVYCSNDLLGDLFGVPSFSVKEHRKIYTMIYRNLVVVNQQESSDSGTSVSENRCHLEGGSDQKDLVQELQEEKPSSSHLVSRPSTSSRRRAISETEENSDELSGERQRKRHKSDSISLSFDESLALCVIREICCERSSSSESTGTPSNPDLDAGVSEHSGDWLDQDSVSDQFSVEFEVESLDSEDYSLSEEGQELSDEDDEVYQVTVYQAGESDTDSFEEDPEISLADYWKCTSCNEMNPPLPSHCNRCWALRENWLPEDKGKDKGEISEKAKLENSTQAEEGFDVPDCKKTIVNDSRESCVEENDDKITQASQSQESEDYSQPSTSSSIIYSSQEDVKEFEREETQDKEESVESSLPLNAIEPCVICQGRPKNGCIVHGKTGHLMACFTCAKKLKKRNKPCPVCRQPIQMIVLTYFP
Jurkat NFkB inh: inhibitors of the PMA/ionomycin-induced NF-kB reporter in Jurkat cells; PMA/ionomycin-induced NF-kB luciferase reporter, luminescence; inhibition, % at 4 µM; hit rate 0.53% among 330,000; AID 435003; in the data active = inhibition above about 50%
Beta apoptosis: beta cell apoptosis inhibition; AID 435005; INS-1E cytokine-induced death, ATP luminescence, 48 h; percent of positive-control rescue, neutral wells zero; protection from apoptosis, % (concentration not given with the values); hit rate 0.8% among 300,000;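 active = Every replicate reaches about 75%, or at least half do and their mean reaches it too, limit read from the data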;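 note: 0% = cytokine-treated negative control wells and 100% = positive control rescue; higher means more ATP so stronger rescue from cytokine killing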
Gli antag conf: Gli-SUFU antagonism confirmation, single concentration; shares compounds with Gli-Sufu block; Sufu-KO-LIGHT cells, Gli luciferase reporter, luminescence; inhibition, % at 5 µM; hit rate 40% among 2,500; AID 602428;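 active = mean inhibition at 5 µM reaching about 45%, limit read from the data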;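 note: plate controls were DMSO-treated cells for no effect and wells lacking cells for full effect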
SufuKO cytotox: cytotoxic in Gli-SUFU antagonist counter-screen; AID 651994; Sufu-KO-LIGHT cells cytotoxicity, ATP luminescence; shares compounds with Gli-Sufu block; hit rate 32% among 2,500; cytotoxicity, % at 5 µM;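 active = mean cytotoxicity at 5 µM above about 25%, limit read from the data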;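 note: cells exposed to compound overnight for roughly 16 to 18 hours; plate controls were DMSO wells with cells for no effect and medium without cells for full effect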
Wnt3a counter: counter-screen for Gli-SUFU antagonists: Wnt3a reporter inhibition. shares compounds with Gli-Sufu block. Wnt-LIGHT cells, Wnt3a-driven luciferase reporter, luminescence. inhibition, % at 6.25 µM. hit rate 20% among 2,500;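 active = mean inhibition above about 25%, limit read from the data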
Starred values were filed as active, the others as inactive; · = no result shown.

SMILES | 697 NFkB inh | Gli-Sufu block | Mdm2-MdmX inh | Jurkat NFkB inh | Beta apoptosis | Gli antag conf | SufuKO cytotox | Wnt3a counter
N=c1c(-c2nc3ccccc3[nH]2)cc(C(=O)c2ccco2)nn1-c1ccccc1 | -12.8 | 62.4* | 37.9 | 5.5 | 23.4 | 35.3 | 5.5 | -118.2
COc1cccc(N2CCN(C(=O)c3ccc(CS(=O)Cc4ccc(C)cc4)o3)CC2)c1 (centres undefined) | -16.3 | -8.6 | 17.7 | -5.2 | -2.6 | · | · | ·
COc1ccc(-c2csc(NC(=O)c3ccccc3F)n2)cc1 | -2.0 | -6.2 | -22.3 | 1.0 | 0.9 | · | · | ·
CCCc1ccc(-c2cc(C(=O)N/N=C/c3ccc([N+](=O)[O-])o3)c3ccccc3n2)cc1 | -77.6 | -53.5 | 21.8 | -13.2 | 12.1 | · | · | ·
COc1ccc2[nH]c(=O)c(CN(Cc3cccnc3)C(=S)NCC3CCCO3)cc2c1 (centres undefined) | 21.6 | -13.6 | -0.5 | -7.3 | -2.2 | · | · | ·
COc1ccc(Nc2nc(-c3c(C)nc4ncccn34)cs2)cc1 | · | 71.1* | · | · | · | 75.0* | 65.7* | -70.1
Cc1c(N)cc(C(=O)N2CCOCC2)cc1[N+](=O)[O-] | 15.9 | 92.9* | -8.3 | -1.6 | -2.8 | 16.3 | -12.4 | 13.6
Cc1cc(C)c(S(=O)(=O)N2CCN(C(=O)C3CCCO3)CC2)c(C)c1 (centres undefined) | 4.6 | 57.8* | 4.9 | -6.0 | -2.1 | 12.2 | 7.1 | -12.7
CN(C)c1ccc(N/C(N)=N/c2nc(C(F)(F)F)cc(C(F)(F)F)n2)cc1 | -10.0 | 50.2 | 16.7 | 0.1 | 6.4 | 22.3 | 12.2 | -20.9
O=C(O)C1CCCN(S(=O)(=O)c2ccc(F)cc2)C1 (centres undefined) | 8.0 | 0.9 | -1.4 | -0.1 | 0.7 | · | · | ·
CN(C)S(=O)(=O)c1ccc2oc(SCC(N)=O)nc2c1 | 7.9 | 67.3* | -3.4 | -13.5 | -4.4 | 12.2 | 7.4 | -2.6
Cc1ccc(N2C(=O)c3ccccc3C2C(=O)c2ccc(C)c(C)c2O)cc1 (centres undefined) | -24.0 | 1.1 | 3.6 | -43.1 | 3.0 | · | · | ·
COc1ccc(S(=O)(=O)N2CCCCCC2)cc1C(=O)NCCOc1ccc(C)cc1 | -0.8 | 12.7 | 20.8 | -4.2 | 3.4 | · | · | ·
Cc1cc(C)nc(/N=C(\N)Nc2ccc(CC(=O)OC(C)C)cc2)n1 | -72.4 | 64.6* | -2.5 | 42.0 | · | 48.1* | 37.9* | -4.4
C=CCN1C(=O)N(CC=C)c2cccc3cccc1c23 | -7.3 | 6.7 | 6.2 | 8.6 | -1.9 | · | · | ·
CCOC(=O)c1ccc2c(c1)n(CC)c(/C=C/Nc1ccccc1)[n+]2CC | -21.1 | 54.0 | 21.6 | 46.4 | -20.5 | 52.6* | 33.8* | -12.9
COCCN(Cc1cc2c(C)cc(C)cc2nc1Cl)C(=O)c1ccccc1F | -14.0 | 57.9* | 12.2 | -0.4 | 22.3 | 25.8 | 15.3 | -26.5
CCN1CCN(C(=O)/C=C/c2ccc(OC)cc2)CC1 | -32.1 | 60.0* | -45.8 | -13.9 | -8.6 | 27.8 | 26.8* | -4.3
Cc1noc(C)c1C(=O)OCC(=O)Nc1cccc(S(=O)(=O)N(C)C)c1 | 8.9 | -20.2 | -16.1 | -6.9 | 5.8 | · | · | ·
COC(=O)Cn1c2ccc(OC)cc2c2nc3ccccc3nc21 | 7.9 | -0.7 | 41.5 | -6.4 | -2.6 | · | · | ·
COc1ccccc1CCN1CCCC(CN(C)Cc2ccc(OCCO)cc2)C1 (centres undefined) | -9.7 | 55.0 | 24.1 | -4.8 | · | 28.1 | 8.2 | -9.5
CC1CC(C)CN(C(=O)c2ccc(NC(=O)c3ccc(=O)[nH]c3)cc2)C1 (centres undefined) | 4.4 | 9.3 | 16.9 | 4.4 | -2.2 | · | · | ·
CNC(=O)C(=O)Nc1cc2c3c(c1)CCN3C(=O)CC2 | 15.0 | 95.5* | 19.0 | -4.2 | -6.7 | 18.7 | 5.3 | 2.6
COc1ccc(NC(=O)COCC(=O)Nc2ccc(C)cc2)cc1 | 4.9 | 54.1 | -1.9 | 7.5 | 4.4 | 21.4 | 13.1 | -1.6
CC(=O)c1ccccc1NCC(=O)Nc1ccc(C)cc1 | 4.0 | -4.0 | 8.7 | -13.9 | -18.4 | · | · | ·
SMILES | 697 NFkB inh | Gli-Sufu block | Mdm2-MdmX inh | Jurkat NFkB inh | Beta apoptosis | Gli antag conf | SufuKO cytotox | Wnt3a counter
CCOC(=O)C1=C(COc2ccccc2)NC(=O)NC1c1ccc(Br)cc1 (centres undefined) | 16.3 | -3.7 | 31.0 | 8.2 | 9.2 | · | · | ·
O=C(NCc1ccc2c(c1)OCO2)c1nc(Cn2cc([N+](=O)[O-])cn2)no1 | 9.5 | 53.7 | 1.3 | 7.8 | -8.8 | 11.2 | -10.1 | -2.6
Cc1cc(C)cc(C(=O)N(NC(=O)Nc2ccc(Cl)cc2)C(C)(C)C)c1 | 18.0 | 59.9* | 28.4 | 4.7 | 4.6 | 21.8 | 9.7 | -3.2
CCCCCCCn1c(=O)c(C(=O)OC)c(N)c2ccccc21 | -25.8 | 38.6 | 30.8 | 10.6 | · | · | · | ·
Cc1ccc(NC(=O)c2cc(C)n(-c3cccc(C)c3)c2C)cc1 | -124.0 | 77.3* | -18.4 | -82.2 | 5.0 | 86.1* | 66.8* | 89.2*
Cc1cccc2cc(C3CC(c4cccs4)=NN3S(C)(=O)=O)c(Cl)nc12 (centres undefined) | -23.8 | 2.8 | -7.8 | 19.0 | 1.0 | · | · | ·
Cc1cc(-c2nc(C)c(-c3nnc(SCC(=O)Nc4cc(Cl)cc(Cl)c4)n3C)s2)no1 | 9.0 | 0.5 | 24.1 | 0.5 | 0.3 | · | · | ·
Cc1cc(OCC(=O)Nc2sc3c(c2C#N)CC(C)(C)NC3(C)C)c(C(C)C)cc1Cl | -9.9 | 0.3 | 47.1 | -9.8 | 6.6 | · | · | ·
Cc1ccc(F)cc1CNC(=O)C1CCC(=O)N(CC2CCCCC2)C1 (centres undefined) | -0.6 | -12.6 | 13.5 | -6.8 | · | · | · | ·
COc1ccc(C2C=C(C)Nc3nc4ccccc4n32)cc1 (centres undefined) | -11.9 | 98.1* | 7.8 | -28.0 | -6.4 | 9.1 | 24.2 | -26.1
Fc1cccc(COc2ccccc2CNc2ccccc2)c1 | · | -6.2 | · | · | 1.4 | · | · | ·
CCOC(=O)C1=C(COC(=O)c2cc(S(=O)(=O)N(C)C)ccc2C)NC(=O)NC1C (centres undefined) | 1.1 | 9.9 | 7.5 | 6.7 | 1.4 | · | · | ·
O=C(O)C1CN(C(=O)c2cccc(Br)c2)C1 | 19.2 | 0.0 | -3.4 | -7.8 | · | · | · | ·
COc1ccccc1C(=O)Nc1ccc(OC(C)C(=O)N2CCOCC2)cc1 (centres undefined) | 12.2 | 8.2 | 19.4 | -13.7 | 1.0 | · | · | ·
CC1=C(SCc2ccccc2)C(=O)c2ccccc2C1=O | · | 7.5 | · | · | · | · | · | ·
Cc1ccc(C(=O)Nc2cccc(NC(=O)c3ccc(C)c([N+](=O)[O-])c3)n2)cc1[N+](=O)[O-] | -5.5 | 3.4 | 33.4 | 1.1 | 22.1 | · | · | ·
CCCCNc1ccc2c(c1)C1CC2CCN1C(=O)OCc1ccccc1 (centres undefined) | · | -152.6 | · | · | · | · | · | ·
CC(C)NCC(O)COC1CCC(C(C)(C)C)CC1 (centres undefined) | 10.2 | 69.8* | 22.9 | -16.4 | 0.2 | 15.3 | 5.7 | -26.5

Screening results from PubChem.
